Compounds with a hit are over-represented: about 9.4% of the library has one in this group of screens.
HTT aggregate: inhibitors of mutant huntingtin aggregate formation in PC12 cells. PC12 HttQ103-GFP aggregates, Acumen cytometry, 40 h. Potency, µM (doses to about 46.1 µM), usual class: inhibitors. 220,000 tested, 1.1% active. AID 1688; further: nearly all actives have a fitted effect of over 60% in size
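Ecdysone-promoter PC12 model expressing HTT exon 1 Q103 fused to GFP, induced by tebufenozide at 100 nM final. Compounds titrated; aggregates sized 1–25 µm scored on a 488 nm laser cytometer.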
ALDH1A1 inh: blocks purified human ALDH1A1 activity; 220,000 tested, 7.3% active; Potency, µM (series often up to 75.3 µM), usual class: inhibitors; Purified ALDH1A1, NADH fluorescence, propionaldehyde substrate; active means well fitted inhibition curve with a large enough effect, not every such curve was filed as active; inconclusive means small, poorly fitted or top-dose-only effect, or another doubt; inactive means no such curve, though single readings can be large or run the other way
HPGD inh: blocks human HPGD enzyme activity | 150,000 tested, 4.3% active | P15428 | purified HPGD, NADH fluorescence kinetic, PGE2 substrate | Potency, µM, actives largely listed as inhibitors; active means well fitted inhibition curve with a large enough effect, not every such curve was filed as active; inconclusive means small, poorly fitted or top-dose-only effect, or another doubt; inactive means no such curve, though single readings can be large or run the other way
Target sequence (P15428 whole entry, looked up): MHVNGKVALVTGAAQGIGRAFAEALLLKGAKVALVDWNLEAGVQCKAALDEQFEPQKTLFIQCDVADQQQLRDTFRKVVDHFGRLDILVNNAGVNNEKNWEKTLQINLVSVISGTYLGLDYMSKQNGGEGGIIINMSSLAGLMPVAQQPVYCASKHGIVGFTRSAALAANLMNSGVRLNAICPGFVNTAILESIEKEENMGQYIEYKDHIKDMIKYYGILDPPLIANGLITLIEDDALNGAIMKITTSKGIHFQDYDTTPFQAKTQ
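20 nM HPGD preincubated 15 min at room temperature with compound in 50 mM Tris-HCl pH 8, 0.01% Tween 20. Started with 1 mM NAD+ and 30 uM prostaglandin E2; NADH fluorescence (360/450 nm) read 5 times over 30-s intervals, last minus first.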
HTT cytoprotect: Huntington cell model cytoprotection by ATP luminescence | PC12 HTT-Q103 induced, cytoprotection, ATP luminescence, 40 h | Potency, µM (series often up to 56.4 µM), actives largely listed as activators | 230,000 tested, 0.14% active | AID 1471; further: nearly all actives have a fitted effect of over 45% in size
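PC12 cells with ecdysone-inducible HTT exon 1 Q103-GFP, induced with 100 nM tebufenozide and co-treated with library compounds in a dose series (1536-well, 1500 cells/well). Cytoprotection read as ATP content by ATPlite luminescence.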
IMPase Li cell: membrane-permeable IMPase blocker, potentiated with lithium. 210,000 tested, 0.35% active. AID 1457. CHO-M1 cells, IP1 TR-FRET (IP-One), carbachol + lithium. Potency, µM (top dose mostly 59.4 µM), actives largely listed as inhibitors;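 further: IP1 builds up when IMPase is blocked and the TR-FRET signal falls; nearly all actives have a fitted effect of over 50% in size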
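CHO-M1, 2000 cells/well, 16–30 h culture; cpd + low Li+, 30 min 37C; lysis with d2-IP1/Eu-anti-IP1 Ab, 10 min RT; TR-FRET 665/620 ratio and 620 channel; AC50 via Hill.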
IMPase cell inh: IMPase inhibition in cells; P97697; CHO-M1 cells, IP1 accumulation, HTRF TR-FRET ratio; inhibition (IP1 accumulation), % at 46.1 µM; 120,000 tested, under 10 active; AID 901; active means well fitted curve in the direction sought with a large enough effect in the signal ratio, not every such curve was filed as active; inconclusive means small, poorly fitted or top-dose-only effect, or a change in a side signal; inactive means no such curve, though single readings can be large or run the other way; the % refers to the signal ratio;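 further: cells stimulated with carbachol in lithium chloride buffer; higher means more IMPase inhibition seen as more IP1 and lower FRET ratio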
Target sequence (P97697 whole entry, looked up): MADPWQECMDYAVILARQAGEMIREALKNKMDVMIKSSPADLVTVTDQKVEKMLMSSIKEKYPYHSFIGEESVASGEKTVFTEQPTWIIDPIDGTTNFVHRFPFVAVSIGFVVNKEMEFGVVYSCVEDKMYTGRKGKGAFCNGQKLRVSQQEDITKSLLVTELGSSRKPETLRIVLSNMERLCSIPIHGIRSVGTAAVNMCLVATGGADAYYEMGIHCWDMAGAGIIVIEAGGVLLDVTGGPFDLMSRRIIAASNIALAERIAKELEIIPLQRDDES
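The IP-One HTRF competitive assay in carbachol-stimulated CHO-M1 cells quantifies cellular IP1. Compounds spanned up to 46 uM final, and activity is expressed as AC50 from concentration-response fits of the ratio and donor data.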
Of the large screens only hits and unclear results are named; the others gave an inactive call. Unless noted, the call rests on the fitted dose curve; in most records, active means well fitted curve in the direction sought with a large enough effect; inconclusive means small, poorly fitted or top-dose-only effect, or another doubt; inactive means no such curve, though single readings can be large; an effect the other way counts as inactive or inconclusive.

CCC(C)NC(=O)c1ccc(C2SCC(=O)N2Cc2ccccc2)cc1 (stereo not drawn)	ALDH1A1 inh inconclusive (no result: HPGD inh, IMPase cell inh)
CCc1ccc(C(=O)/C=C/c2ccc([N+](=O)[O-])o2)cc1	HTT aggregate inconclusive, ALDH1A1 inh 3.5µM
CCN(Cc1ccccc1)c1ccc(/C=C(\C#N)c2ccccn2)cc1	ALDH1A1 inh 14µM (no result: HPGD inh, IMPase Li cell)
NS(=O)(=O)c1ccc(NC(=O)CSc2ncnc3ccccc23)cc1	HTT cytoprotect 8.9µM (no result: HPGD inh, IMPase cell inh)
O=C(O)C1C2C=CC(CC2)C1C(=O)O (stereo not drawn)	none
CCN(CC)S(=O)(=O)c1cccc(-c2nnc(-c3ccc(C)cc3)o2)c1	ALDH1A1 inh 11µM
CCC(C)C1NC(=O)C(Cc2ccc(O)cc2)NC(=O)C(N)CSSCC(C(=O)N2CCCC2C(=O)NC(CC(C)C)C(=O)NCC(N)=O)NC(=O)C(CC(N)=O)NC(=O)C(CCC(N)=O)NC1=O (stereo not drawn)	none (no result: ALDH1A1 inh, HPGD inh, IMPase Li cell, IMPase cell inh)
COc1c(O)c(O)cc2c1oc1c3cc(C)ccc3oc(=O)c21	HPGD inh 14µM (no result: HTT aggregate, IMPase cell inh)
[O-]/[N+](=C\c1ccc(F)cc1)c1ccccc1	ALDH1A1 inh 20µM
CO[C@H]1COC(=O)[C@@H](CCSC)NC(=O)C/C=C\[C@@H](C)COC(=O)[C@@H](OCc2ccccc2)/C=C\[C@@H]1C	ALDH1A1 inh inconclusive (no result: HTT aggregate, HPGD inh, IMPase Li cell, IMPase cell inh)
c1ccc(-c2nn3c(Cn4nnc5ccccc54)nnc3s2)cc1	ALDH1A1 inh 3.2µM, HPGD inh 10µM
c1ccc2c(c1)OCC(c1csc3ncnc(N4CCCC4)c13)O2 (stereo not drawn)	HTT aggregate 18µM
Cc1cn([C@H]2C=C[C@H](CO)O2)c(=O)[nH]c1=O	none (no result: HTT aggregate, ALDH1A1 inh, HPGD inh, IMPase Li cell, IMPase cell inh)
CC(C)(C)C(=O)Nc1nc2ccc(S(C)(=O)=O)cc2s1	ALDH1A1 inh inconclusive (no result: HPGD inh, IMPase cell inh)
Cn1c(N)c(C(=O)COC(=O)c2ccc(Cl)nc2)c(=O)n(C)c1=O	HTT cytoprotect 3.2µM (no result: HPGD inh, IMPase cell inh)
COCC(=O)N1CCC2(CCCN(Cc3cc(C(F)(F)F)cc(C(F)(F)F)c3)C2)CC1	HTT cytoprotect inconclusive (no result: HTT aggregate, IMPase cell inh)
O=C(c1ccccc1Cl)N1CCc2ccccc2C1	HTT aggregate inconclusive, ALDH1A1 inh inconclusive, HPGD inh 4.5µM
Cc1cccc(C)c1OCC(=O)Nc1c(C(=O)c2ccc(Br)cc2)oc2ccccc12	none (no result: HTT aggregate, ALDH1A1 inh, HPGD inh, HTT cytoprotect, IMPase Li cell)
O=C(NC1(O)C(=O)c2ccccc2C1=O)c1c(Cl)cccc1Cl	none (no result: ALDH1A1 inh, HPGD inh, IMPase Li cell, IMPase cell inh)
CCOC(=O)OCC1OC(C#Cc2ccccc2)C=CC1Oc1cccc(N(C)C)c1 (stereo not drawn)	ALDH1A1 inh inconclusive (no result: HTT aggregate, HPGD inh, IMPase Li cell, IMPase cell inh)
c1ccc2c(c1)ncn2Cc1nnc2sc(-c3ccncc3)nn12	ALDH1A1 inh 10µM, HPGD inh 7.9µM
COc1ccccc1NC(=O)CSc1nnc2c3ccccc3n(C(C)C)c2n1	none (no result: HTT aggregate, ALDH1A1 inh, HPGD inh, HTT cytoprotect, IMPase Li cell)
C=CCN(Cc1cccc(OC)c1OC)S(=O)(=O)N(C)C	ALDH1A1 inh 25µM
Cc1cccc(NC(=O)CSc2nnc3c4ccccc4n(C)c3n2)c1	none (no result: HTT aggregate, ALDH1A1 inh, HPGD inh, HTT cytoprotect, IMPase Li cell)
COc1ccc(-c2cc(C(F)(F)F)nc(SCC(=O)NCc3ccc(OC)c(OC)c3)n2)cc1	none (no result: HTT aggregate, ALDH1A1 inh, HPGD inh, HTT cytoprotect, IMPase Li cell)
CC(=O)Oc1ccc(C(=O)OCC(=O)c2c(N)n(C)c(=O)n(C)c2=O)cc1OC(C)=O	none (no result: HPGD inh, IMPase cell inh)
O=C(CSc1nnnn1C1CC2CCC1C2)Nc1ccnc2ccccc12 (stereo not drawn)	HTT aggregate inconclusive, ALDH1A1 inh 2.5µM, HPGD inh inconclusive
CC(C)Nc1nc(Cl)nc(N(C#N)CN2C(=O)c3ccccc3S2(=O)=O)n1	ALDH1A1 inh 22µM (no result: HPGD inh, IMPase Li cell, IMPase cell inh)
O=C(O)c1cc(N=Nc2ccc(O)c(C(=O)O)c2)ccc1O	HTT aggregate inconclusive (no result: ALDH1A1 inh, HPGD inh, IMPase Li cell, IMPase cell inh)
Cc1ccc(C(=O)CSc2ncnc3ccccc23)o1	ALDH1A1 inh inconclusive (no result: HPGD inh, HTT cytoprotect, IMPase cell inh)
c1ccc(CN2CCN(C(c3ccccc3)c3nnnn3Cc3ccccc3)CC2)cc1 (stereo not drawn)	none
Nc1c(C(=O)Nc2ccc(Br)cc2)sc2nc(-c3ccco3)ccc12	ALDH1A1 inh inconclusive, HPGD inh inconclusive, IMPase Li cell 11µM, IMPase cell inh inconclusive
CCc1ccc(NC(=O)c2cnn(-c3ccccc3)c2C)cc1	HPGD inh 2.5µM (no result: HTT cytoprotect, IMPase cell inh)
COc1ccc(N2C(=O)CC(SCCc3nc4ccccc4[nH]3)C2=O)cc1 (stereo not drawn)	none
S=C(NCc1cccs1)Nc1ccccc1Cl	HPGD inh 14.1µM (no result: IMPase cell inh)
Cc1ccc(C(c2nnnn2CC2CCCO2)N2CCN(C(=O)c3ccco3)CC2)cc1 (stereo not drawn)	ALDH1A1 inh 16µM
COc1ccc(-c2nc(-c3ccccc3OC)no2)cc1OC	ALDH1A1 inh inconclusive, HPGD inh inconclusive
COC(=O)C(C(C)=O)C(NC(=O)OC(C)(C)C)c1ccccc1 (stereo not drawn)	HTT cytoprotect inconclusive (no result: HTT aggregate, IMPase cell inh)
CCNc1ncc2nc(-c3ccc(Cl)cc3)c(=O)n(C)c2n1	ALDH1A1 inh inconclusive (no result: HTT aggregate, HPGD inh, IMPase cell inh)
CCCCNC(=S)Nc1cc([N+](=O)[O-])ccc1C	HPGD inh 14.1µM (no result: IMPase cell inh)
CC1CCN(CC(=O)N2c3ccccc3Sc3cc4ccccc4cc32)CC1	none (no result: HTT aggregate, IMPase cell inh)
COc1ccccc1OCCCN1C(=O)C(=O)c2cccc(C)c21	none (no result: HPGD inh, IMPase cell inh)

Bioassay records from PubChem BioAssay.
